{"source": "PubChem BioAssay AID1963316", "about": "(National Center for Advancing Translational Sciences (NCATS), 2024)", "note": "Results filed as inconclusive are left out. Where a call stands in place of a potency, no number is given. Active and inactive are the calls of the source. The call rests on the fitted dose curve.", "data": [{"molecular_target": "Tyrosine-protein kinase ABL1 (Homo sapiens) (UniProt P00519)", "sequence (P00519 whole entry, looked up)": "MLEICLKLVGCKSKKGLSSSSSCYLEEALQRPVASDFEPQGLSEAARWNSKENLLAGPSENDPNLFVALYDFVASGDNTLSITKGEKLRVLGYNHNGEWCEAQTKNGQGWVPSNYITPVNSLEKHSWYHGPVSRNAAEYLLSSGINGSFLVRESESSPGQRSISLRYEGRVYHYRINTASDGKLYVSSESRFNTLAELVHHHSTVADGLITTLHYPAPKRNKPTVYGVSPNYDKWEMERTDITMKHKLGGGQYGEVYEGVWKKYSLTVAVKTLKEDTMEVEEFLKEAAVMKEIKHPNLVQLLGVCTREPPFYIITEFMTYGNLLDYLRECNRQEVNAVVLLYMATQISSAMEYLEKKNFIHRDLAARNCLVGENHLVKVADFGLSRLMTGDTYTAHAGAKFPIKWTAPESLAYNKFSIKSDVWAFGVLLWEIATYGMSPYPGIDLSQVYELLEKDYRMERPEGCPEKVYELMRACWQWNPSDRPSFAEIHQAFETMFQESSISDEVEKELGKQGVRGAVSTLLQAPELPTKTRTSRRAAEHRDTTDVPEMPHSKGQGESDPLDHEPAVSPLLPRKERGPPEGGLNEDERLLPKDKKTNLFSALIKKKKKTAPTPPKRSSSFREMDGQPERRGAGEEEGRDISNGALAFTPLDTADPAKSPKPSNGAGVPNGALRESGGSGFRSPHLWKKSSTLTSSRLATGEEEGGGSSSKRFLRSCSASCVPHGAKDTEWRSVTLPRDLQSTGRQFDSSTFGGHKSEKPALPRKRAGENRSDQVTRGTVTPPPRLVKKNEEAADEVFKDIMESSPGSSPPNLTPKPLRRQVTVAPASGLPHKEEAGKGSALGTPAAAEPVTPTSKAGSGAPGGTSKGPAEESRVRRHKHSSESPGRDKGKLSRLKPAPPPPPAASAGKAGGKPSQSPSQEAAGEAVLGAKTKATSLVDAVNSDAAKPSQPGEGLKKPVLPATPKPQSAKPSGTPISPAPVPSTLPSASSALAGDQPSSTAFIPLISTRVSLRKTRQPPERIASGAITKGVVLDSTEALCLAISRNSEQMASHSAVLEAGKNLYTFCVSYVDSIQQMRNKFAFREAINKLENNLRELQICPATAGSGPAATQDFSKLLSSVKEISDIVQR", "assay": "ABL1 kinase (ABL1-N-HiBiT) SDR gain of signal screen - plus ATP", "details": "purified ABL1-N-HiBiT enzyme, HiBiT luminescence with 50 uM ATP, 30 min; series mostly up to 57.5 µM", "excerpt": "National Center for Advancing Translational Sciences (NCATS),\nNational Institute of Health (NIH), Maryland\nDiscovery and optimization of novel protein-binding ligands underlies many of the methods and applications of biology, drug discovery, clinical diagnostics, and environmental toxicology. Assays for detecting the interaction of, for example, a molecule with a macromolecular target also referred to here as the target of interest (TOI) is dependent on a compatible output technology. Depending on the nature and knowledge surrounding the TOI, whether a receptor, enzyme, regulatory subunit or scaffold, or a sequence-defined nucleic acid folded into a complex tertiary structure, assay strategies can vary widely.\nHere we exploit ligand-biased changes in the structural dynamics of the target protein to control reporter alpha complementation allowing a non-competitive, non-functional, non-separation measure of ligand-target interaction.\nSecondly, we show the specificity and sensitivity of the SDR for the Abelson tyrosine kinase (ABL1) compared to the serine/threonine protein kinase A, using an enriched chemical library of 128 compounds selected, in part, for activity annotated with ABL1 kinase activity using the Pharos database (3).\n(1) A. S. Dixon et al., NanoLuc Complementation Reporter Optimized for Accurate Measurement of Protein Interactions in Cells. ACS Chem Biol 11, 400-408 (2016).\nChemistry & Biology, 19, 1060 - 1072 (2012).\n(3) K. J. Kelleher et al., Pharos 2023: an integrated resource for the understudied human proteome. Nucleic Acids Res 51, D1405-D1416 (2023).\nPROTOCOL TABLE (as described by Inglese J, Shamu CE and Guy RK. 2007)\nSEQUENCE No. (e.g., 1, 2, 3, etc.); […] (e.g., C. elegans, Compounds, Incubation, Read, etc.); VALUE and DESCRIPTION.\n1. Reagent. Dispense 4 uL ABL1-N-HiBiT enzyme per well at a final enzyme concentration of 10 nM in buffer with 50 uM ATP (SDR assay) into columns 2-48 of four replicate Greiner 1536-well white, solid bottom high base, medium plates per assay. Dispense respective buffer without enzyme at 4 uL/well in column 1 of assay plates using BioRaptr 2.\n2. Compounds. Library compounds added at 23 nL/well by pin transfer. DMSO neutral control and imatinib positive control added at 25 nL/well, transfer by Mosquito dispenser.\n3. Incubation. Incubate enzyme and compounds at room temperature for 30 min, protected from light.\n4. Reagent. (SDR assay) Add 3 uL/well of Nano-Glo HiBiT reagent (Promega) to assay plates with ATP.\n5. Incubation. (SDR assay) Incubate enzyme solution and HiBiT reagent at room temperature for 10 min, protect from light.\n6. Detector. (SDR assay) Luminescence measured using CCD-based camera (ViewLux) with settings as follows: Exposure, 1 sec; Gain, High; Speed, Slow; Binning, 2X.\nInglese J, Shamu CE and Guy RK, Reporting data from high throughput screening of small molecule libraries, Nature Chemical Biology, 2007, 3(8): 438-441. doi.org/10.1038/nchembio0807-438.", "values": [{"smiles": "N#Cc1ccc2ncnc(NCCc3ccccc3)c2c1", "Potency": "inactive"}, {"smiles": "Oc1ccc(-c2ccc(-c3cc(Nc4cccc(CNC5CC5)c4)n[nH]3)cc2)c(O)c1", "Potency": "inactive"}, {"smiles": "C=CC(=O)N1CCC[C@@H](n2nc(-c3cccc(C(=O)Nc4ccc(C(C)C)c(C)c4)c3)c3c(N)ncnc32)C1", "Potency": "inactive"}, {"smiles": "COc1ccc(S(=O)(=O)N(C(C)=O)c2ccccc2/C=C/c2cc[n+]([O-])cc2)cc1", "Potency": "inactive"}, {"smiles": "N#Cc1cccc(-c2c[nH]c3ncnc(N4CCOCC4)c23)c1", "Potency": "inactive"}, {"smiles": "CCN1C(=O)CNc2ncc(-c3ccc(-c4ncn[nH]4)nc3C)nc21", "Potency": "inactive"}, {"smiles": "C[C@@H]1CCNC(=O)c2cc3ccc(C(=O)Nc4nc5ccccc5n4CCCN(C)C)cc3n21", "Potency": "inactive"}, {"smiles": "CCN(CC)CCOc1ccc(Nc2ncc3cc(-c4c(Cl)cccc4Cl)c(=O)n(C)c3n2)cc1", "Potency": "inactive"}, {"smiles": "CNS(=O)(=O)c1ccc2c(c1)/C(=C/c1[nH]c3c(c1CCCN1CCN(C)CC1)CCCC3)C(=O)N2", "Potency": "1770 nM (active)"}, {"smiles": "Cc1cccc(/C=N/Nc2cc(N3CCOCC3)nc(OCCc3ccccn3)n2)c1", "Potency": "inactive"}, {"smiles": "Cc1[nH]nc2ncc(C(=O)N3CCC[C@H]3c3ccc(Cl)cc3)cc12", "Potency": "inactive"}, {"smiles": "Cc1nc2ccc(-n3ncc(C(=O)c4cc5ccccc5[nH]4)c3N)cc2[nH]1", "Potency": "inactive"}, {"smiles": "O=C(Nc1cc(C(F)(F)F)ccc1N1CCCCC1)c1ccncc1", "Potency": "inactive"}, {"smiles": "Cc1cc(O)c2c(c1)C(=O)c1cc(O)cc(O)c1C2=O", "Potency": "inactive"}, {"smiles": "COc1ccc(CNC(=O)Nc2ncc([N+](=O)[O-])s2)cc1", "Potency": "inactive"}, {"smiles": "FC(F)(F)c1ccc(/C=C/c2nc(COc3ccc(CCCCn4ccnn4)cc3)co2)cc1", "Potency": "inactive"}, {"smiles": "CC[C@@](C)(Nc1ccnc(-c2c[nH]c3ncccc23)n1)C(=O)NCC(F)(F)F", "Potency": "11200 nM (active)"}, {"smiles": "COc1cc(N2CCC(O)CC2)ccc1Nc1nc(Nc2ccccc2S(=O)(=O)C(C)C)c2[nH]cnc2n1", "Potency": "inactive"}, {"smiles": "c1cc(-c2cc(C3CCNCC3)[nH]n2)ccn1", "Potency": "inactive"}, {"smiles": "CC(C)(NS(=O)(=O)c1ccc2c(Cl)cnc(N=C(N)N)c2c1)C(=O)O", "Potency": "inactive"}, {"smiles": "Nc1ncccc1-c1nc2ccc(-c3ccccc3)nc2n1-c1ccc(C2(N)CCC2)cc1", "Potency": "inactive"}, {"smiles": "CN1CCN(CCOc2cc(OC3CCOCC3)c3c(Nc4c(Cl)ccc5c4OCO5)ncnc3c2)CC1", "Potency": "83.9 nM (active)"}, {"smiles": "O=c1c(O)c(-c2ccc(O)c(O)c2)oc2cc(O)cc(O)c12", "Potency": "inactive"}, {"smiles": "Cc1cc(Nc2ncc3c(n2)N(C)C(=O)N(c2cc(NC(=O)c4cccc(C(F)(F)F)c4)ccc2C)C3)n(C)n1", "Potency": "inactive"}, {"smiles": "c1ccc(-c2oc3ncnc(NC[C@@H]4CCCO4)c3c2-c2ccccc2)cc1", "Potency": "inactive"}, {"smiles": "O=C(O)C1(Cc2cccc(Nc3nccs3)n2)CCC(Oc2cccc(Cl)c2F)CC1", "note": "(stereo not given)", "Potency": "1150 nM (active)"}, {"smiles": "Cc1ccc(NC(=O)N2CCN(c3nc(N)nc4sc(-c5cccnc5)nc34)CC2)cc1", "Potency": "inactive"}, {"smiles": "COC(=O)Nc1ccc(-c2nc(N3CCOCC3)c3cnn(C4CCN(C(=O)OC)CC4)c3n2)cc1", "Potency": "inactive"}, {"smiles": "COc1ccc2c(Oc3ccc(NC(=O)c4c(C)n(CC(C)(C)O)n(-c5ccccc5)c4=O)nc3)ccnc2c1", "Potency": "inactive"}, {"smiles": "Cc1cc(F)ccc1-c1nc(NC(CO)CO)nc2c1ccc(=O)n2-c1c(F)cccc1F", "Potency": "inactive"}, {"smiles": "CCCCCCCCCCCCc1ccc(S(=O)(=O)Nc2nncs2)cc1", "Potency": "inactive"}, {"smiles": "Cc1c(Cl)cccc1S(=O)(=O)Nc1nc(NCCc2ccccc2)nc2c1CN(Cc1ccccc1)CC2", "Potency": "inactive"}, {"smiles": "COc1cc(N2CCN(C)CC2)ccc1Nc1nc(N)c(C(=O)c2c(Cl)cccc2Cl)s1", "Potency": "inactive"}, {"smiles": "C=CC(=O)N1CCC(Oc2cc3c(Nc4ccc(Cl)c(Cl)c4F)ncnc3cc2OC)CC1", "Potency": "inactive"}, {"smiles": "CC(C)(C)n1nc(-c2cccc3ccccc23)c2c(N)ncnc21", "Potency": "inactive"}, {"smiles": "O=C(NCCO)c1cccc(-c2cc(Nc3ccc(OC(F)(F)F)cc3)ncn2)c1", "Potency": "inactive"}, {"smiles": "Cn1sc(=O)n(Cc2ccccc2)c1=O", "Potency": "inactive"}, {"smiles": "S=C(NCc1ccc2c(c1)OCO2)N1CCN(c2ncnc3c2oc2ccccc23)CC1", "Potency": "inactive"}, {"smiles": "CN1CCN(c2ccc(Nc3ncc4cc(C#N)c(=O)n(C5CCCC5)c4n3)cc2)CC1", "Potency": "inactive"}, {"smiles": "COc1cc2ncnc(-n3nc(-c4ccccn4)nc3N)c2cc1OC", "Potency": "891 nM (active)"}]}]}
